Inconclusive results are not listed. Active and inactive are the calls of the source. The call rests on the fitted dose curve; in most records, active means well fitted inhibition curve with a large enough effect; inconclusive means small, poorly fitted or top-dose-only effect; inactive means flat fitted curve, though single readings scatter.
Experiments:
Assay in all cases: Cytotoxic Profiling of Annotated Libraries Using Quantitative High-Throughput Screening (AID 1296008); further: nearly all actives have a fitted effect of over 60% in size
Details in all cases: Five cell lines viability, CellTiter-Glo ATP luminescence, 48-72 h; max response: hits give low values
CRL-7250 = normal cell line; tested on: CRL-7250
In short: (§1)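 Cytotoxicity was measured as CellTiter-Glo ATP luminescence, read after 10 min at room temperature. Compound treatment of the cells lasted 48 or 72 hr at 37 degrees Celsius in a qHTS format.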

HEK293 = tested on: HEK293
In short: as §1

HaCat = tested on: HaCat
In short: as §1

KB-3-1 = tested on: KB-3-1
In short: as §1
On the % scale 0 is the no-effect control and ±100 the full control effect; potency means the concentration at half of the fitted maximal effect.

CC(C)(C)Nc1nc2cc(Cl)c(Cl)cc2nc1S(C)(=O)=O
active: Potency (CRL-7250) 16.4 µM | Potency (HEK293) 4.11 µM | Potency (HaCat) 5.8 µM | Potency (KB-3-1) 13 µM

C=C1C(=O)OC2/C=C(\CO)CC/C=C(\C=O)CC(OC(=O)CC(C)C)C12 (stereo not drawn)
inactive: max response (CRL-7250) -22.7% | max response (HaCat) -10.5% | max response (KB-3-1) -5.58%
active: Potency (HEK293) 12.8 µM

COc1cc(-c2ncn(/C=C\C(=O)OC(C)C)n2)cc(C(F)(F)F)c1
active: Potency (CRL-7250) 4.11 µM | Potency (HEK293) 0.259 µM | Potency (HaCat) 2.06 µM | Potency (KB-3-1) 1.84 µM

COc1ccc(-c2c(-c3cc(C(=O)O)ccn3)ncn2C)cc1
inactive: max response (CRL-7250) 4.8% | max response (HEK293) -1.7% | max response (HaCat) -1.2% | max response (KB-3-1) 4.75%

COc1nc2sc(C(=O)NC3CC3)c(N)c2c(C)c1Cl
inactive: max response (CRL-7250) -8.27% | max response (HEK293) -8.8% | max response (HaCat) -34.1% | outcome (KB-3-1)

COC(=O)Cc1cc2c(c([N+](=O)[O-])c1)N(C(=O)CC[C@H](N)C(=O)O)CC2
inactive: max response (CRL-7250) -4.18% | max response (HEK293) -4.25% | max response (HaCat) -29.1% | max response (KB-3-1) 7.29%

CCCCNc1ccc(-c2ccc(CN3CCOCC3)cn2)c(NC2CCC(O)CC2)c1 (stereo not drawn)
inactive: outcome (CRL-7250) | max response (HEK293) -7.2% | max response (HaCat) -2.49% | max response (KB-3-1) -18.8%

COc1cc2ncnc(Nc3cccc(O)c3)c2cc1OC
active: Potency (HaCat) 4.61 µM
inactive: outcome (CRL-7250) | max response (HEK293) -2.36% | outcome (KB-3-1)

COc1ccccc1NC(=O)OCC1CCN(C(=O)OC(C)(C)C)CC1
inactive: max response (CRL-7250) -0.083% | max response (HEK293) -0.473% | max response (HaCat) 2.46% | max response (KB-3-1) -8.5%

CN(C)C/C=C/C(=O)Nc1cc2c(Nc3ccc(F)c(Cl)c3)ncnc2cc1OC1CCOC1 (stereo not drawn)
active: Potency (CRL-7250) 11.6 µM | Potency (HEK293) 5.8 µM | Potency (HaCat) 0.517 µM | Potency (KB-3-1) 5.17 µM

COCCOc1cnc2ccn([C@H](C)c3nnc4c(F)cc(-c5cnn(C)c5)cn34)c(=O)c2c1
inactive: outcome (CRL-7250) | max response (HEK293) 1.47% | max response (HaCat) 4.9% | max response (KB-3-1) 1.49%

COc1ccc2nc(S(=O)(=O)Cc3ncc(C)c(OC)c3C)[nH]c2c1
inactive: max response (CRL-7250) -21.3% | max response (HaCat) -8.8% | max response (KB-3-1) -6.6%
active: Potency (HEK293) 16.4 µM

CCC(Nc1ncnc2nc[nH]c12)c1nc2cccc(F)c2c(=O)n1-c1ccccc1 (stereo not drawn)
inactive: max response (CRL-7250) -7.4% | max response (HEK293) -7.81% | max response (HaCat) -6.65% | outcome (KB-3-1)

Nc1ccc(/C=C/C(=O)NCc2cc3cc(-c4ccc(C(=O)N5CCC(F)(F)CC5)cc4)cc(-c4ccc(F)cc4)c3o2)cn1
active: Potency (CRL-7250) 3.66 µM | Potency (HEK293) 0.58 µM | Potency (HaCat) 5.17 µM | Potency (KB-3-1) 0.92 µM

CC(=O)C12OC(C)(C)OC1CC1C3CCC4=CC(=O)C=CC4(C)C3(F)C(O)CC12C (stereo not drawn)
inactive: max response (CRL-7250) -7.35% | max response (HEK293) -19.2% | max response (HaCat) -3.19% | outcome (KB-3-1)

CC1=C(C(=O)OCc2ccccc2)C(c2ccc(-c3ccccc3)cc2)NC(=O)N1CCCCCC(=O)O (stereo not drawn)
inactive: max response (CRL-7250) -0.424% | max response (HEK293) -21.5% | max response (HaCat) -18.2% | outcome (KB-3-1)

CCOc1cc(C)c(Cl)cc1S(=O)(=O)n1cnc2ccccc21
inactive: max response (CRL-7250) -6.19% | max response (HEK293) -19.4% | max response (HaCat) -29.2% | outcome (KB-3-1)

N#CC(c1ccnc(OCc2ccc(CN3CCOCC3)cc2)n1)c1nc2ccccc2s1 (stereo not drawn)
inactive: outcome (CRL-7250) | max response (HaCat) 0.847% | max response (KB-3-1) -18.3%
active: Potency (HEK293) 5.17 µM

CO[C@H]1/C=C\O[C@@]2(C)Oc3c(C)c(O)c4c(O)c(c5c(nc6cc(C)ccn65)c4c3C2=O)NC(=O)/C(C)=C\C=C/[C@H](C)[C@H](O)[C@@H](C)[C@@H](O)[C@@H](C)[C@H](OC(C)=O)[C@@H]1C
inactive: max response (CRL-7250) -2.8% | max response (HEK293) -17.1% | max response (HaCat) -2.81% | max response (KB-3-1) 9.37%

O=C(Cc1ccc(-c2ccccc2)cc1)NC1CCC1
inactive: outcome (CRL-7250) | max response (HEK293) 2.52% | max response (HaCat) -21.1% | max response (KB-3-1) 4.19%

CC[C@]1(O)CC2CN(CCc3c([nH]c4ccccc34)[C@@](C(=O)OC)(c3cc4c(cc3OC)N(C=O)[C@H]3[C@@](O)(C(=O)OC)[C@H](OC(C)=O)[C@]5(CC)C=CCN6CC[C@]43[C@@H]65)C2)C1 (stereo partly drawn)
active: Potency (CRL-7250) 0.064 µM | Potency (HEK293) 0.0321 µM | Potency (KB-3-1) 0.0081 µM
inactive: max response (HaCat) 3.94%

O=C(O)[C@@H]1C[C@H]2C[C@@H](CCc3nn[nH]n3)CC[C@H]2CN1
inactive: max response (CRL-7250) 0.564% | max response (HEK293) 1.79% | max response (HaCat) 2.14% | outcome (KB-3-1)

Source: PubChem BioAssay (NCATS)
